# In PubChem BioAssay (NCATS):
# Records with an inconclusive call do not appear. Calls of active or inactive are those of the source. Calls follow the shape of the dose curve; as a rule, active = well fitted curve in the direction sought with a large enough effect; inconclusive = small, poorly fitted or top-dose-only effect, or another doubt; inactive = no such curve, though single readings can be large; an effect the other way counts as inactive or inconclusive.
# Test: BET inhibitor-based combinations targeting novel dependencies in MECOM-rearranged (r) AML: UCSD-AML1 cell line (AID 2202235); also: nearly all actives have a fitted effect of over 40% in size
# Conditions: UCSD-AML1 AML cells viability, CellTiter-Glo, 48 h; series mostly up to 46 µM
# Outline: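 Each compound is tested in an 11-point concentration series against 500 seeded cells/well for 48 hr. The luminescent viability signal is normalized to DMSO and blank wells, then reduced to AUC and a cell-line-centred Z-AUC.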
# Potency is read from the fitted curve at half-maximal effect.
row,Compound,Potency
1,COc1ccc2[nH]c(S(=O)Cc3ncc(C)c(OC)c3C)nc2c1 (stereo not drawn),inactive
2,COc1ncc(Nc2ncc([C@H](C)N3CCN(S(C)(=O)=O)CC3)cc2-c2nc(C)nc(N)n2)cc1F,0.296 µM (active)
3,CC(/C=C/C(=O)NO)=C\[C@@H](C)C(=O)c1ccc(N(C)C)cc1,1.05 µM (active)
4,C=CC(=O)Nc1cccc(Nc2nc(Nc3ccc(N4CCN(C(C)=O)CC4)cc3OC)ncc2C(F)(F)F)c1,5.9 µM (active)
5,O=C(c1ccc(/C=C/c2n[nH]c3ccccc23)cc1)N1CCNCC1,3.32 µM (active)
6,[2H]C([2H])(Nc1nc(-c2ccccc2C([2H])(C([2H])([2H])[2H])C([2H])([2H])[2H])ncc1C)c1ccc(-n2ccnn2)cc1,inactive
7,Cc1c[nH]c2ncnc(N3CCC(CN)(C(=O)Nc4cccc(OC(=O)N(C)C)c4)CC3)c12,inactive
8,CC(C)NC(=O)COc1cccc(-c2nc(Nc3ccc4[nH]ncc4c3)c3ccccc3n2)c1,inactive
9,CCn1c(=O)c(-c2ccc(Cl)cc2Cl)cc2cnc(Nc3ccc(N4CCNCC4)c(F)c3)nc21,0.525 µM (active)
10,Cc1cccc(-c2[nH]ncc2-c2ccc(F)c(-c3cnn(CCO)c3)c2)n1,inactive
11,Cc1c(NC(=O)OCC2COCCN2)cn2ncnc(Nc3ccc4c(cnn4Cc4cccc(F)c4)c3)c12 (stereo not drawn),inactive
12,Cn1cc(-c2cnn3c(N)c(Br)c(C4CCCNC4)nc23)cn1 (stereo not drawn),5.25 µM (active)

# Test: BET inhibitor-based combinations targeting novel dependencies in MECOM-rearranged (r) AML: AML-191 cell line (AID 2202236; also: nearly all actives have a fitted effect of over 35% in size)
# Conditions: AML-191 viability, CellTiter-Glo luminescence, 48 h; series mostly up to 46 µM
# Outline: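 A 48 hr incubation preceded viability reading by CellTiter-Glo, with 15 min room-temperature development. Dose series had 11 points; normalization used DMSO and empty wells; AUC was computed and mean-centered per line as Z-AUC.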
row,Compound,Potency
1,COc1ccc2[nH]c(S(=O)Cc3ncc(C)c(OC)c3C)nc2c1 (stereo not drawn),inactive
2,CC(/C=C/C(=O)NO)=C\[C@@H](C)C(=O)c1ccc(N(C)C)cc1,1.18 µM (active)
3,C=CC(=O)Nc1cccc(Nc2nc(Nc3ccc(N4CCN(C(C)=O)CC4)cc3OC)ncc2C(F)(F)F)c1,9.34 µM (active)
4,O=C(c1ccc(/C=C/c2n[nH]c3ccccc23)cc1)N1CCNCC1,2.95 µM (active)
5,COc1ccc(Cl)c(Nc2nc3ccccc3nc2NS(=O)(=O)c2cccc(NC(=O)C(C)(C)N)c2)c1,16.6 µM (active)
6,Cc1c(NC(=O)OCC2COCCN2)cn2ncnc(Nc3ccc4c(cnn4Cc4cccc(F)c4)c3)c12 (stereo not drawn),23.5 µM (active)
